# Unmarked numbers belong to inactive results. Inconclusive results are not listed. A call without a number means that no potency is given here. The source made the active and inactive calls. The call rests on the fitted dose curve; in most records, active means well fitted curve in the direction sought with a large enough effect; inconclusive means small, poorly fitted or top-dose-only effect, or another doubt; inactive means no such curve, though single readings can be large; an effect the other way counts as inactive or inconclusive.
# Legend:
# [1] = Primary qHTS for inhibitors of nuclear receptor binding SET domain protein 2 (NSD2) in an isogenic RCH-ACV NSD2 p.E1099K mutant (9B) (AID 1645876); further: nearly all actives have a fitted effect of over 70% in size; further: potency means the concentration at half of the fitted maximal effect
# [2] = Primary qHTS for inhibitors of nuclear receptor binding SET domain protein 2 (NSD2) in an RCH-ACV wild type WT cells (2C) (AID 1645877); further: nearly all actives have a fitted effect of over 70% in size; further: potency means the concentration at half of the fitted maximal effect
# [3] = biological target: Glutathione peroxidase 1 (Homo sapiens) (UniProt P07203); assay: Primary qHTS Assay for Inhibitors of Recombinant Selenoprotein Glutathione Peroxidase 1 (GPX1) (AID 1845191); further: nearly all actives have a fitted effect of over 65% in size
# Chain of Glutathione peroxidase 1 (Homo sapiens) (P07203 whole entry, looked up): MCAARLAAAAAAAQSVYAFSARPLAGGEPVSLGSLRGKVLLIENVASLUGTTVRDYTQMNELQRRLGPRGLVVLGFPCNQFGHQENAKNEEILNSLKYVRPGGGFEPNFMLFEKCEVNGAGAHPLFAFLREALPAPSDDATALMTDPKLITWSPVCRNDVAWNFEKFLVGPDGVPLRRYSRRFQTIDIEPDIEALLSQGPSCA
# How it was run: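 GR-coupled assay: compounds preincubated 30 min at room temperature with GPX1, then reaction started with CHP; final 10 nM GPX1, 1 mM GSH, 0.5 mM CHP, 0.5 mM NADPH, 100 nM GR, 0.01% BSA, pH 7.5 Tris buffer. NADPH fluorescence (340/450 nm) read at 0 and 15 min.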
# [4] = biological target: Phospholipid hydroperoxide glutathione peroxidase GPX4 (Homo sapiens) (UniProt P36969); assay: Primary qHTS Assay for Inhibitors of Recombinant Selenoprotein Glutathione Peroxidase 4 (GPX4) (AID 1845192); further: nearly all actives have a fitted effect of over 65% in size
# Chain of Phospholipid hydroperoxide glutathione peroxidase GPX4 (Homo sapiens) (P36969 whole entry, looked up): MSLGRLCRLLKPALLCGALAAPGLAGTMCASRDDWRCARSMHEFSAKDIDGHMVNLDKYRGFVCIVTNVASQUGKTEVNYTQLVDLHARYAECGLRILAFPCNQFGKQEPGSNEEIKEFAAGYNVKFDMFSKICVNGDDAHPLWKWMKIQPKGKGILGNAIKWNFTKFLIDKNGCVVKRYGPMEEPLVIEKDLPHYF
# How it was run: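 GR-coupled assay: recombinant GPX4 preincubated 30 min with compound at room temperature; final 200 nM GPX4, 1 mM GSH, 0.5 mM cumene hydroperoxide, 0.5 mM NADPH, 100 nM GR, 0.01% BSA, pH 7.5 Tris. NADPH fluorescence (340/450 nm) read at 0 and 15 min.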
# [5] = biological target: Luciferin 4-monooxygenase (Photinus pyralis) (UniProt P08659); assay: Primary firefly luciferase (FLuc) qHTS assay for identification of artifact compounds. (AID 1845220); conditions: outcome: dose series up to 54.1 µM unless noted; further: nearly all actives have a fitted effect of over 60% in size
# How it was run: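 Titrated compounds were incubated 15 min at RT, protected from light, with luciferin and ATP at 10 uM; reaction started with 10 nM FLuc, luminescence imaged at 5 min, and concentration-response fitted by Hill equation.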
# [6] = Primary fluorescence-based thiol-reactive (MSTI) qHTS assay for identification of artifact compounds. (AID 1845221); further: nearly all actives have a fitted effect of over 65% in size; further: potency means the concentration at half of the fitted maximal effect
# How it was run: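 Thiol-reactive compounds detected by quenching of 4 uM MSTI fluorescence (525/598 nm) after 1 h room-temperature dark incubation in PBS pH 7.4, 2% DMSO. qHTS titration; percent inhibition Hill-fitted against Acetyl-MSTI/MSTI controls.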
# [7] = test system: CRL-7250; assay: Cytotoxic Profiling of Annotated Libraries Using Quantitative High-Throughput Screening (AID 1296008); conditions: Five cell lines viability, CellTiter-Glo ATP luminescence, 48-72 h; max response: active compounds read low; further: nearly all actives have a fitted effect of over 60% in size; further: potency means the concentration at half of the fitted maximal effect
# How it was run: (§1)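 Cells exposed to compounds for 48 or 72 hr at 37 degrees Celsius. Viability read as ATP-coupled luminescence with CellTiter-Glo after 10 min at room temperature.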
# [8] = test system: HEK293; assay: as above; conditions: Five cell lines viability, CellTiter-Glo ATP luminescence, 48-72 h; max response: active compounds read low
# How it was run: as §1
# [9] = test system: HaCat; assay: as above; conditions: Five cell lines viability, CellTiter-Glo ATP luminescence, 48-72 h; max response: active compounds read low
# How it was run: as §1
# [10] = test system: NIH3T3; assay: as above; conditions: Five cell lines viability, CellTiter-Glo ATP luminescence, 48-72 h; max response: active compounds read low
# How it was run: as §1
# [11] = test system: C33A; assay: Primary qHTS to identify gynecologic anti-cancer compounds using libraries of approved drugs and bioactive compounds (AID 1345084); conditions: Gynecologic cancer cell panel viability, ATPlite luminescence, 48 h; series mostly up to 57.5 µM; further: nearly all actives have a fitted effect of over 55% in size
# How it was run: (§2)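 Five-point cytotoxicity, 48 h drug exposure at 37 C, 5% CO2, on cells seeded 16 h beforehand. ATP content read by ATPlite luminescence.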
# [12] = test system: Es-2; assay: as above; conditions: Gynecologic cancer cell panel viability, ATPlite luminescence, 48 h; series mostly up to 57.5 µM
# How it was run: as §2
# [13] = test system: Hek293T; assay: as above; conditions: Gynecologic cancer cell panel viability, ATPlite luminescence, 48 h, control line for the selectivity index; series mostly up to 57.5 µM
# How it was run: as §2
# [14] = test system: OV90; assay: as above; conditions: Gynecologic cancer cell panel viability, ATPlite luminescence, 48 h; series mostly up to 57.5 µM
# How it was run: as §2
# [15] = test system: PA-1; assay: as above; conditions: Gynecologic cancer cell panel viability, ATPlite luminescence, 48 h; series mostly up to 57.5 µM
# How it was run: as §2
# [16] = test system: Tov-21-G; assay: as above; conditions: Gynecologic cancer cell panel viability, ATPlite luminescence, 48 h; series mostly up to 57.5 µM
# How it was run: as §2
# [17] = test system: Tov112D; assay: as above; conditions: Gynecologic cancer cell panel viability, ATPlite luminescence, 48 h; series mostly up to 57.5 µM
# How it was run: as §2
# [18] = test system: Nanoluciferase (engineered Oplophorus gracilirostris luciferase); assay: Primary Nanoluciferase (NLuc) qHTS assay for identification of artifact compounds. (AID 1845222);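 further: NLuc secreted into diluted conditioned medium of S16 cells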
# How it was run: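 qHTS format, against NLuc in S16 cell-conditioned medium. Nano-Glo substrate 1:100 was added after 15 min at room temperature. Luminescence was taken after a further 5 min.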
# [19] = test system: KB-3-1; assay: Cytotoxic Profiling of Annotated Libraries Using Quantitative High-Throughput Screening (AID 1296008); conditions: Five cell lines viability, CellTiter-Glo ATP luminescence, 48-72 h; max response: active compounds read low; further: nearly all actives have a fitted effect of over 60% in size; further: potency means the concentration at half of the fitted maximal effect
# How it was run: as §1
# [20] = test system: CASKI; assay: Primary qHTS to identify gynecologic anti-cancer compounds using libraries of approved drugs and bioactive compounds (AID 1345084); conditions: Gynecologic cancer cell panel viability, ATPlite luminescence, 48 h; series mostly up to 57.5 µM; further: nearly all actives have a fitted effect of over 55% in size
# How it was run: as §2
structure (smiles),measurement,setting,value
CN1C[C@@H]2CN(c3ccc(-c4ccccc4)nn3)C[C@@H]2C1,Potency,[1],inactive
same,Potency,[2],inactive
same,Potency,[3],inactive
same,Potency,[4],inactive
same,outcome,[5],inactive
same,Potency,[6],inactive
same,max response,[7],2.36%
same,max response,[8],-5.4%
same,max response,[9],-2.1%
same,outcome,[10],inactive
same,Potency,[11],inactive
same,Potency,[12],inactive
same,Potency,[13],inactive
same,Potency,[14],inactive
same,Potency,[15],inactive
same,Potency,[16],inactive
same,Potency,[17],inactive
C=C1C[C@]2(O)[C@@]3(C)CCC(=O)C(C)(C)C3=C(O)C(=O)[C@@]2(C)[C@@H]2C(=O)O[C@@](C)(C(=O)OC)C(=O)[C@@]12C,Potency,[1],inactive
same,Potency,[2],inactive
same,Potency,[3],inactive
same,Potency,[4],inactive
same,outcome,[5],inactive
same,Potency,[18],inactive
same,max response,[7],2.22%
same,outcome,[8],inactive
same,max response,[19],1.74%
same,max response,[10],1.84%
same,Potency,[11],inactive
same,Potency,[20],inactive
same,Potency,[12],inactive
same,Potency,[13],inactive
same,Potency,[14],inactive
same,Potency,[15],inactive
same,Potency,[16],inactive
same,Potency,[17],inactive
CC[C@H]1C2CC3[C@@H]4N(C)c5ccccc5[C@]45C[C@@H]([C@H]2[C@H]5O)N3[C@@H]1O,Potency,[1],inactive
same,Potency,[2],inactive
same,Potency,[3],inactive
same,outcome,[5],inactive
same,Potency,[18],inactive
same,max response,[7],-2.01%
same,max response,[8],0.828%
same,max response,[9],4.96%
same,max response,[19],0.117%
same,Potency,[11],inactive
same,Potency,[20],inactive
same,Potency,[12],inactive
same,Potency,[13],inactive
same,Potency,[14],inactive
same,Potency,[15],inactive
same,Potency,[16],inactive
same,Potency,[17],inactive
CC(=O)O[C@H]1CC[C@@]2(CI)C(=CC[C@@H]3[C@@H]2CC[C@]2(C)C(=O)CC[C@@H]32)C1,Potency,[3],inactive
same,Potency,[4],inactive
same,outcome,[5],inactive
same,Potency,[6],inactive
same,Potency,[18],inactive
same,outcome,[7],inactive
same,max response,[8],-18.2%
same,outcome,[9],inactive
same,max response,[10],0.959%
same,Potency,[11],inactive
same,Potency,[20],inactive
same,Potency,[12],inactive
same,Potency,[13],inactive
same,Potency,[14],inactive
same,Potency,[15],inactive
same,Potency,[16],inactive
same,Potency,[17],inactive
CCC1=CC2CN3CCc4c([nH]c5ccccc45)[C@@](C(=O)OC)(C2)[C@@H]13,Potency,[3],inactive
same,outcome,[5],inactive
same,Potency,[18],inactive
same,max response,[7],-21.4%
same,max response,[8],-6.65%
same,max response,[9],-7.15%
same,Potency,[11],inactive
same,Potency,[20],inactive
same,Potency,[12],inactive
same,Potency,[13],inactive
same,Potency,[14],inactive
same,Potency,[15],inactive
same,Potency,[16],inactive
same,Potency,[17],inactive
C[C@H](CCC(=O)O)C[C@H](C)C[C@H](C)C(=O)/C=C(\O)[C@H](C)C[C@H](C)C/C=C/[C@@H](C)[C@@H](O)[C@@H](C)[C@@H](O)C[C@@H]1CC[C@@](C)([C@H]2CC[C@@](C)([C@@H](C)O)O2)O1,Potency,[1],7.09 µM (active)
same,Potency,[2],4.47 µM (active)
same,Potency,[3],inactive
same,Potency,[4],inactive
same,outcome,[5],inactive
same,Potency,[6],inactive
same,Potency,[18],inactive
same,Potency,[7],3.17 µM (active)
same,Potency,[8],5.02 µM (active)
same,max response,[9],-1.41%
same,Potency,[19],8.93 µM (active)
same,Potency,[11],inactive
same,Potency,[20],inactive
same,Potency,[12],inactive
same,Potency,[13],inactive
same,Potency,[15],inactive
same,Potency,[17],inactive
CN1CCN(c2nc3ccccc3nc2Cl)CC1,Potency,[1],inactive
same,Potency,[2],inactive
same,Potency,[3],inactive
same,Potency,[4],inactive
same,outcome,[5],inactive
same,Potency,[6],inactive
same,Potency,[18],inactive
same,max response,[7],-8.1%
same,outcome,[8],inactive
same,outcome,[19],inactive
same,outcome,[10],inactive
same,Potency,[11],inactive
same,Potency,[20],inactive
same,Potency,[12],inactive
same,Potency,[13],inactive
same,Potency,[14],inactive
same,Potency,[15],inactive
same,Potency,[16],inactive
same,Potency,[17],inactive
O=C(OC[C@H]1O[C@@H](Oc2ccc(O)cc2CO)[C@H](O)[C@@H](O)[C@@H]1O)c1ccccc1,Potency,[1],inactive
same,Potency,[3],inactive
same,Potency,[4],inactive
same,outcome,[5],inactive
same,Potency,[6],3.67 µM (active)
same,Potency,[18],inactive
same,max response,[7],2.78%
same,max response,[8],0.485%
same,max response,[9],-28.3%
same,max response,[19],4.17%
same,Potency,[11],inactive
same,Potency,[20],inactive
same,Potency,[12],inactive
same,Potency,[13],inactive
same,Potency,[14],inactive
same,Potency,[15],inactive
same,Potency,[16],inactive
same,Potency,[17],inactive
C[C@@H]1[C@H](O)[C@@H](C)/C=C/C=C/CC/C=C/C=C/C=C/C=C/[C@H](O[C@H]2O[C@@H](C)[C@H](O)[C@@H](N)[C@H]2O)C[C@@H]2O[C@](O)(C[C@@H](O)[C@H](O)CC[C@@H](O)C[C@@H](O)C[C@@H](O)CC(=O)O[C@H]1C)C[C@H](O)[C@H]2C(=O)O,Potency,[1],inactive
same,Potency,[3],inactive
same,Potency,[4],inactive
same,Potency,[6],inactive
same,Potency,[18],inactive
same,max response,[7],-12.4%
same,max response,[8],0.0089%
same,outcome,[9],inactive
same,outcome,[19],inactive
same,Potency,[11],inactive
same,Potency,[20],inactive
same,Potency,[12],inactive
same,Potency,[13],inactive
same,Potency,[14],inactive
same,Potency,[15],inactive
same,Potency,[16],inactive
same,Potency,[17],inactive

# Source: PubChem BioAssay (NCATS)
